# Results: the supplement of paper PMC12494721
# Structures can show the parent of a compound that is named as a salt.
# How the values were obtained:
# Details in all cases: incubation time: 27 h, anaerobic, 37 °C;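 for the amine columns active = adjusted P below 0.05 in both replicates with a change the same way and a mean fold change under 0.8 or over 1.25; inactive = the rest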
# [1] = test system: Clostridium sporogenes DSM 1664; assay: growth (OD595) fold change vs plate DMSO controls (fold change (ratio)); higher = more growth
# Outline: (§1)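 After 27 h at 37 °C under anaerobic conditions, 96-well cultures in mGAM were shaken and read at 595 nm. The readings were blank-subtracted, corrected for compound background using 20 µM compound solutions in water, and converted to OD with a calibration factor of 5. Growth is defined as the fold change over the median of DMSO controls on each plate. Fold changes above 1.5 were set to NA, and each value is the mean of 2 biological replicates.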
# [2] = test system: Escherichia coli IAI1; assay: as above
# Outline: as §1
# [3] = test system: Klebsiella aerogenes DSM 30053; assay: as above
# Outline: as §1
# [4] = test system: Ruminococcus gnavus DSM 108212; assay: as above
# Outline: as §1
# [5] = test system: Klebsiella aerogenes DSM 30053; assay: fold change of Histamine concentration vs plate DMSO controls (fold change (ratio)); higher = more amine produced, active = hit call of the paper (significant change in both replicates, either direction)
# Outline: (§2)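 Each value is the fold change relative to DMSO-only wells on the same plate. Four gut bacterial strains were grown anaerobically in mGAM at 37 °C for 27 h in 80 µL wells, starting at OD 0.1 before a 1:1 dilution, with compounds at 20 µM final (sweeteners 50 µM). Whole cultures were extracted with cold acetonitrile/methanol containing 0.1% formic acid, centrifuged, and amines were quantified by LC–triple-quadrupole MS (dynamic MRM) against external calibration curves with within-batch drift correction. Values are means of 2 biological replicates.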
# [6] = test system: Clostridium sporogenes DSM 1664; assay: fold change of Tryptamine concentration vs plate DMSO controls (fold change (ratio)); higher = more amine produced, active = hit call of the paper (significant change in both replicates, either direction)
# Outline: as §2
# [7] = test system: Ruminococcus gnavus DSM 108212; assay: as above
# Outline: as §2
# [8] = test system: Escherichia coli IAI1; assay: fold change of Putrescine concentration vs plate DMSO controls (fold change (ratio)); higher = more amine produced, active = hit call of the paper (significant change in both replicates, either direction)
# Outline: as §2
# [9] = test system: Klebsiella aerogenes DSM 30053; assay: as above
# Outline: as §2
# [10] = test system: Escherichia coli IAI1; assay: fold change of Cadaverine concentration vs plate DMSO controls (fold change (ratio)); higher = more amine produced, active = hit call of the paper (significant change in both replicates, either direction)
# Outline: as §2
# [11] = test system: Klebsiella aerogenes DSM 30053; assay: as above
# Outline: as §2
# [12] = test system: Ruminococcus gnavus DSM 108212; assay: fold change of 2-Phenylethylamine concentration vs plate DMSO controls (fold change (ratio)); higher = more amine produced, active = hit call of the paper (significant change in both replicates, either direction)
# Outline: as §2
SMILES,growth [1],growth [2],growth [3],growth [4],fold change of Histamine concentration [5],fold change of Tryptamine concentration [6],fold change of Tryptamine concentration [7],fold change of Putrescine concentration [8],fold change of Putrescine concentration [9],fold change of Cadaverine concentration [10],fold change of Cadaverine concentration [11],fold change of 2-Phenylethylamine concentration [12]
C[C@H](CCc1ccccc1)NC[C@H](O)c1ccc(O)c(C(N)=O)c1 [Dilevalol] (20 µM),1.02,0.978,1.11,1.1,0.929 (inactive),1.04 (inactive),0.98 (inactive),1.02 (inactive),1.01 (inactive),0.974 (inactive),1.01 (inactive),1.01 (inactive)
Nc1ccc(C(=O)O)c(O)c1 [Aminosalicylic acid] (20 µM),1.11,1.02,1.02,0.97,1.06 (inactive),1 (inactive),0.999 (inactive),1.01 (inactive),1.01 (inactive),1.02 (inactive),0.98 (inactive),0.981 (inactive)
Nc1c2ccccc2nc2ccccc12 [Aminacrine] (20 µM),0.903,1.11,0.922,1.45,1.07 (inactive),0.923 (inactive),0.911 (inactive),1.15 (inactive),0.952 (inactive),1.29 (active),0.964 (inactive),0.947 (inactive)
Cc1ccc2c([nH]c(=O)c3c(=O)cc(C(=O)OCCC(C)C)oc32)c1C [Repirinast] (20 µM),1.15,1.03,0.997,1.08,1.03 (inactive),1.08 (inactive),0.977 (inactive),1.01 (inactive),1 (inactive),1.03 (inactive),0.998 (inactive),0.964 (inactive)
O=C(CCCl)NCc1ccccc1 [Beclamide] (20 µM),1.18,1.02,1,1.07,1.03 (inactive),1.02 (inactive),1.02 (inactive),1.01 (inactive),1.01 (inactive),1.04 (inactive),0.996 (inactive),1.03 (inactive)
CCOC(=O)N1CCC(=C2c3ccc(Cl)cc3CCc3cccnc32)CC1 [Loratadine] (20 µM),1.04,1.01,1.04,0.87,0.98 (inactive),1.18 (inactive),0.864 (inactive),1.02 (inactive),0.999 (inactive),1.05 (inactive),1 (inactive),0.808 (inactive)
CC1CNc2c(cccc2S(=O)(=O)N[C@@H](CCCNC(=N)N)C(=O)N2CC[C@@H](C)C[C@@H]2C(=O)O)C1 (some centres undefined) [Argatroban] (20 µM),1.12,0.953,1.16,0.732,0.986 (inactive),0.976 (inactive),0.987 (inactive),0.978 (inactive),1.04 (inactive),1.01 (inactive),1 (inactive),0.937 (inactive)
CC(=O)N(O)CCCCCNC(=O)CCC(=O)N(O)CCCCCNC(=O)CCC(=O)N(O)CCCCCN [Deferoxamine mesylate] (20 µM),0.934,0.997,0.996,1.06,0.926 (inactive),1.04 (inactive),1.18 (inactive),0.952 (inactive),0.951 (inactive),0.996 (inactive),1.03 (inactive),1.29 (inactive)
Cc1c(Cl)cccc1Nc1ccccc1C(=O)O [Tolfenamic acid] (20 µM),1.18,1.01,1.06,1.14,0.917 (inactive),0.901 (inactive),0.951 (inactive),1.07 (inactive),0.984 (inactive),1.07 (inactive),1.01 (inactive),0.937 (inactive)
CCOC(=O)c1ccc(N)cc1 [Benzocaine] (20 µM),1.09,1.03,1.08,1.02,0.954 (inactive),1.1 (inactive),1.06 (inactive),0.92 (inactive),0.969 (inactive),1 (inactive),1.01 (inactive),1.1 (inactive)
C=C1C[C@H]2[C@@H]3C=C(C)C4=CC(=O)CC[C@]4(C)[C@H]3CC[C@]2(C)[C@@]1(OC(C)=O)C(C)=O [Melengestrol acetate] (20 µM),1.17,1.07,1.07,1.04,1.03 (inactive),1 (inactive),1.03 (inactive),1.02 (inactive),1 (inactive),1.02 (inactive),0.995 (inactive),1.05 (inactive)
C/C(=C\C(=O)OCCCCCCCCC(=O)O)C[C@@H]1OC[C@H](C[C@@H]2O[C@H]2[C@@H](C)[C@H](C)O)[C@@H](O)[C@H]1O [Mupirocin] (20 µM),0.909,0.423,0.631,0.934,0.384 (active),0.968 (inactive),1.04 (inactive),0.182 (active),0.7 (active),0.209 (active),0.763 (active),0.957 (inactive)
